Measured values published in PubChem BioAssay (Tox21).
Inconclusive results are not listed. The source made the active and inactive calls. Unless noted, the call rests on the fitted dose curve; in most records, active means well fitted curve in the direction sought with a large enough effect in the repeat runs; inconclusive means weak or mixed curves; inactive means no such curve, though single readings can be large; an effect the other way counts as inactive or inconclusive.

Key:
[1] = qHTS assay to identify aromatase inhibitors - cell viability counter screen (AID 743084);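 further: cells stimulated with testosterone during compound exposure; nearly all actives have a fitted effect of over 55% in size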
[2] = biological target: Aryl hydrocarbon receptor (Homo sapiens) (UniProt P35869); assay: qHTS assay to identify small molecule that activate the aryl hydrocarbon receptor (AhR) signaling pathway (AID 743085);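 further: HG2L7.5c1 human HepG2 liver cells with stably integrated DRE-driven firefly reporter; series mostly up to about 70 µM; nearly all actives have a fitted effect of over 15% in size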
Aryl hydrocarbon receptor (Homo sapiens), sequence (P35869 whole entry, looked up): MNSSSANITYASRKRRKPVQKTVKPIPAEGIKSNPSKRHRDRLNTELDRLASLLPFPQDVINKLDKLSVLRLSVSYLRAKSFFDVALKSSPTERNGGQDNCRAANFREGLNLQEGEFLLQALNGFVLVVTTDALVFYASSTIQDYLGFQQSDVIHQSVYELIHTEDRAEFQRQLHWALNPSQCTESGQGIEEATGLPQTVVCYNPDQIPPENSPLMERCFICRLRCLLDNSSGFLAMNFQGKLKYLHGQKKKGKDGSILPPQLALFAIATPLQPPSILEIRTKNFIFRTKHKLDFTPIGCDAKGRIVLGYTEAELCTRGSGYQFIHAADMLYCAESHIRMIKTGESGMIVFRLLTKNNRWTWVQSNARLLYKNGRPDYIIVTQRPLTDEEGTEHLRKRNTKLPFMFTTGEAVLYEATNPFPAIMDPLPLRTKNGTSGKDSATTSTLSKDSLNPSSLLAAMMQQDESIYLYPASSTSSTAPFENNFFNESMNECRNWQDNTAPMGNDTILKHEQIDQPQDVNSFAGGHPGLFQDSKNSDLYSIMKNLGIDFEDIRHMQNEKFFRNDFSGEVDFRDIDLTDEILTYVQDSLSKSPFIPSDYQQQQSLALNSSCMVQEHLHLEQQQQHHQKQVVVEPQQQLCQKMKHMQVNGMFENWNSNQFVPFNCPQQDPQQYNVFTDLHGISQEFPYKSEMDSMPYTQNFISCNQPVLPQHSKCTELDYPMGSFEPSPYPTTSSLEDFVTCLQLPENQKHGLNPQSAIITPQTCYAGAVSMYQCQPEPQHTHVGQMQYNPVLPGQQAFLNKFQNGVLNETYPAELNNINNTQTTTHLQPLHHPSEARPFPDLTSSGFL
In short: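 Cell line HG2L7.5c1 (human hepatoma, 20× DRE-luc). Plated, 5 h 37C, compound/DMSO added, 24 h 37C. CellTiter-Fluor 30 min 37C → fluorescence; then ONE-Glo 30 min RT → luminescence.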

[3] = qHTS assay to identify small molecule that activate the aryl hydrocarbon receptor (AhR) signaling pathway - cell viability counter screen (AID 743086);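 further: HepG2 liver cells carrying the AhR DRE luciferase reporter; series mostly up to about 70 µM; nearly all actives have a fitted effect of over 45% in size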
In short: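 HepG2-AhR-luc (HG2L7.5c1) cells, 4000/well, treated 24 h at 37 C with compound; viability measured as CellTiter-Fluor fluorescence after 30 min in the same wells as the luciferase read.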

[4] = biological target: Peroxisome proliferator-activated receptor gamma (Homo sapiens) (UniProt P37231); assay: qHTS assay to identify small molecule agonists of the peroxisome proliferator-activated receptor gamma (PPARg) signaling pathway (AID 743094; active means well fitted activation curve with a large enough effect in the signal ratio in the repeat runs, not every such curve was filed as active; the % refers to the signal ratio)
Peroxisome proliferator-activated receptor gamma (Homo sapiens), sequence (P37231 whole entry, looked up): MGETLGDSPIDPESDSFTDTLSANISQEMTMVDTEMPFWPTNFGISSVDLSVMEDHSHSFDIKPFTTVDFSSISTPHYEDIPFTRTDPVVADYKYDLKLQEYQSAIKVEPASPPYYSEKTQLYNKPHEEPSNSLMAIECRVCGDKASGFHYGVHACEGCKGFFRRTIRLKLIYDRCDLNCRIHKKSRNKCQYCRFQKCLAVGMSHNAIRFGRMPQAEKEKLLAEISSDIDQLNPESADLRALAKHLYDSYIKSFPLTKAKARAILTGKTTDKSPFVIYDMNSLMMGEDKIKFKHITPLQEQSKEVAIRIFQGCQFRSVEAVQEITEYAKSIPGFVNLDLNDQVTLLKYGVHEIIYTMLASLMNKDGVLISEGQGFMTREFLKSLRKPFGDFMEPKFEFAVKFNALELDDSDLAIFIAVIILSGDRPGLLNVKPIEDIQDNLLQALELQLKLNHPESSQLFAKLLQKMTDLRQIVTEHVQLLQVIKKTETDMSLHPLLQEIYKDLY
In short: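 Cell-based bla reporter, HEK293H background, PPARg-driven UAS. Pre-incubation 5 h, 37C, 5% CO2. Compound 17 h, 37C. Substrate 1 h RT; fluorescence.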

[5] = biological target: Peroxisome proliferator-activated receptor gamma (Homo sapiens) (UniProt P37231); assay: qHTS assay to identify small molecule antagonists of the peroxisome proliferator-activated receptor gamma (PPARg) signaling pathway (AID 743191; calls by dose curve; further: series mostly up to about 63 µM; nearly all actives have a fitted effect of over 30% in size)
In short: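 GeneBLAzer PPARg UAS-bla HEK293H cells, 5 h post-plating, exposed to compounds 17 h at 37C. LiveBLAzer B/G FRET substrate added for 1 h at room temperature; beta-lactamase reporter read by fluorescence intensity.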

[6] = qHTS assay to identify small molecule antagonists of the peroxisome proliferator-activated receptor gamma (PPARg) signaling pathway - cell viability counter screen (AID 743194); further: nearly all actives have a fitted effect of over 55% in size
In short: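 Cytotoxicity counter screen in PPARg-bla HEK293H cells, same wells as reporter assay. Compounds plus 50 nM rosiglitazone (final) for 17 h at 37 C, then viability read by CellTiter-Glo luminescence.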

[7] = qHTS assay for small molecule agonists of the antioxidant response element (ARE) signaling pathway (AID 743202; active means well fitted activation curve with a large enough effect in the signal ratio in the repeat runs, not every such curve was filed as active; the % refers to the signal ratio)
In short: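 HepG2 ARE-bla cells; 16 h treatment at 37 C; FRET-based beta-lactamase fluorescence read after 2 h substrate incubation at room temperature.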

[8] = qHTS assay for small molecule agonists of the antioxidant response element (ARE) signaling pathway - cell viability counter screen (AID 743203; calls by dose curve; further: nearly all actives have a fitted effect of over 55% in size)
In short: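 Measured in the same wells as the beta-lactamase ARE reporter, this read-out is CellTiter-Glo luminescence from HepG2 ARE-bla cells given compounds for 16 hrs.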

[9] = qHTS assay for small molecule activators of the heat shock response signaling pathway - cell viability counter screen (AID 743209); further: nearly all actives have a fitted effect of over 50% in size
In short: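 Same-well multiplex: after 2.5 h room-temperature incubation with LiveBLAzer B/G substrate and fluorescence reading, CellTiter-Glo reagent was added to HSE-bla HeLa cells that had received compound for 5 h at 37 C; luminescence read after 30 min.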

[10] = qHTS assay for small molecule activators of the heat shock response signaling pathway (AID 743210; active means well fitted activation curve with a large enough effect in the signal ratio in the repeat runs, with a control signal flat, not every such curve was filed as active; the % refers to the signal ratio;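 further: HeLa cells with beta-lactamase reporter driven by heat shock elements; series mostly up to about 63 µM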)
In short: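 Following overnight attachment, HSE-bla HeLa cells received test compounds for 5 h at 37 C; beta-lactamase activity was then detected via FRET substrate fluorescence.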

[11] = biological target: Peroxisome proliferator-activated receptor delta (Homo sapiens) (UniProt Q03181); assay: qHTS assay to identify small molecule agonists of the peroxisome proliferator-activated receptor delta (PPARd) signaling pathway (AID 743212; calls by dose curve)
Peroxisome proliferator-activated receptor delta (Homo sapiens), sequence (Q03181 whole entry, looked up): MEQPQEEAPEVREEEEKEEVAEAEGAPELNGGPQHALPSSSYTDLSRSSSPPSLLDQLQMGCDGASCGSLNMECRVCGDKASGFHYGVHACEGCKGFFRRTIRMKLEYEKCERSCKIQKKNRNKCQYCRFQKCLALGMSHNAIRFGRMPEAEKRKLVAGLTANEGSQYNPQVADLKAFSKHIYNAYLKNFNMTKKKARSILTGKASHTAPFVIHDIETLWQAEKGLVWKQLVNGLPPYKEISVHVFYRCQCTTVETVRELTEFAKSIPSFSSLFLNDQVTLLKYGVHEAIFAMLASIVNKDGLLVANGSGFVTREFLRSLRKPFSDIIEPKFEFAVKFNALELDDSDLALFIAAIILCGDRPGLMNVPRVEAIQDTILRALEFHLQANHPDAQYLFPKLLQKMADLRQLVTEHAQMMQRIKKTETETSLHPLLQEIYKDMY
In short: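 Tox21 library screened in GeneBLAzer PPARd UAS-bla HEK293H cells. After compound treatment at 37 C, a FRET-based beta-lactamase substrate was applied for 2 h and fluorescence recorded.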

[12] = qHTS assay to identify small molecule antagonists of the peroxisome proliferator-activated receptor delta (PPARd) signaling pathway - cell viability counter screen (AID 743213); further: nearly all actives have a fitted effect of over 50% in size
In short: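 PPARd-bla HEK293H cells (3000/well) got compound plus 300 nM L165041 agonist for 17 h at 37 C. Viability in the same wells came from CellTiter-Glo luminescence after 30 min at room temperature.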

[13] = biological target: Peroxisome proliferator-activated receptor delta (Homo sapiens) (UniProt Q03181); assay: qHTS assay to identify small molecule antagonists of the peroxisome proliferator-activated receptor delta (PPARd) signaling pathway (AID 743215; active means well fitted inhibition curve with a large enough effect in the signal ratio in the repeat runs, not every such curve was filed as active; the % refers to the signal ratio;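 further: cells stimulated with agonist L165041 at 300 nM final during compound exposure; series mostly up to about 62 µM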)
In short: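 Fluorescence from cleaved LiveBLAzer B/G FRET substrate (2 h, room temperature) reports PPARd-driven beta-lactamase in HEK293H UAS-bla cells. Cells had been treated 17 h at 37 C with compound plus 300 nM final L165041.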

[14] = biological target: Bile acid receptor (Homo sapiens) (UniProt Q96RI1); assay: qHTS assay to identify small molecule antagonists of the farnesoid-X-receptor (FXR) signaling pathway (AID 743217; active means well fitted inhibition curve with a large enough effect in the signal ratio in the repeat runs, not every such curve was filed as active; the % refers to the signal ratio)
Bile acid receptor (Homo sapiens), sequence (Q96RI1 whole entry, looked up): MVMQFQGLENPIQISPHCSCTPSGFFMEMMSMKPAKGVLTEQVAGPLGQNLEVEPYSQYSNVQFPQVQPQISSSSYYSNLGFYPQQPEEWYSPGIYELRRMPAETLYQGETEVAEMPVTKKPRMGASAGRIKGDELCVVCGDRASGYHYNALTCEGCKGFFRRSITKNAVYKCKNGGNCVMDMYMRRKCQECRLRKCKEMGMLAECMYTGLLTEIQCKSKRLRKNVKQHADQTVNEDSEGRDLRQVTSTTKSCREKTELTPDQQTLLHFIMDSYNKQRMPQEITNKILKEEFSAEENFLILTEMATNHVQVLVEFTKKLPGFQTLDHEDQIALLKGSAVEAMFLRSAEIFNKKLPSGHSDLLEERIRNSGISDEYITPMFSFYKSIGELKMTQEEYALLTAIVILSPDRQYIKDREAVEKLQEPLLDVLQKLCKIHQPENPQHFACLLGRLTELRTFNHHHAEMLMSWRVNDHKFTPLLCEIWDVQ
In short: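 FRET fluorescence after 2 h room-temperature LiveBLAzer loading gives the readout. Prior step: FXR-bla HEK 293T cells, seeded and incubated 5 h, received test compounds plus 50 uM final CDCA for 16 h at 37 °C.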

[15] = qHTS assay to identify small molecule agonists of the farnesoid-X-receptor (FXR) signaling pathway - cell viability counter screen (AID 743218); further: nearly all actives have a fitted effect of over 45% in size
In short: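 Readout: CellTiter-Glo luminescence, 30 min RT, multiplexed after the FXR-bla FRET reading. HEK 293T FXR-UAS-bla cells received compound 5 h post-plating and were incubated 16 h at 37 C.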

[16] = biological target: Bile acid receptor (Homo sapiens) (UniProt Q96RI1); assay: qHTS assay to identify small molecule agonists of the farnesoid-X-receptor (FXR) signaling pathway (AID 743220; active means well fitted activation curve with a large enough effect in the signal ratio in the repeat runs, not every such curve was filed as active; the % refers to the signal ratio)
In short: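 FXR-UAS-bla HEK 293T cells carrying a UAS-driven beta-lactamase reporter were plated for 5 h at 37C/5% CO2, then exposed to DMSO-dissolved Tox21 10K compounds for 16 h at 37C. A LiveBLAzer B/G FRET substrate was loaded for 2 h at room temperature before fluorescence reading.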

[17] = qHTS assay to identify small molecule antagonists of the farnesoid-X-receptor (FXR) signaling pathway - cell viability counter screen (AID 743221; active means well fitted cell-killing curve with a large enough effect in the repeat runs, not every such curve was filed as active; further: nearly all actives have a fitted effect of over 50% in size)
In short: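 Luminescence from CellTiter-Glo measures cytotoxicity in GeneBLAzer FXR-UAS-bla HEK 293T cells. Cells were exposed to compounds with 50 uM chenodeoxycholic acid (final) for 16 h at 37 C, in wells also used for the reporter readout.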

[18] = qHTS assay to identify small molecule agonists of the peroxisome proliferator-activated receptor delta (PPARd) signaling pathway - cell viability counter screen (AID 743211); further: nearly all actives have a fitted effect of over 55% in size
In short: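 HEK293H PPARd-bla, 3000 cells/well; 5 h preincubation 37C/5% CO2; cpd in DMSO, 17 h 37C; B/G FRET substrate 2 h RT; CellTiter-Glo 30 min RT, luminescence.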

[19] = biological target: Vitamin D3 receptor (Homo sapiens) (UniProt P11473); assay: qHTS assay to identify small molecule agonists of the vitamin D receptor (VDR) signaling pathway (AID 743222; calls by dose curve)
Vitamin D3 receptor (Homo sapiens), sequence (P11473 whole entry, looked up): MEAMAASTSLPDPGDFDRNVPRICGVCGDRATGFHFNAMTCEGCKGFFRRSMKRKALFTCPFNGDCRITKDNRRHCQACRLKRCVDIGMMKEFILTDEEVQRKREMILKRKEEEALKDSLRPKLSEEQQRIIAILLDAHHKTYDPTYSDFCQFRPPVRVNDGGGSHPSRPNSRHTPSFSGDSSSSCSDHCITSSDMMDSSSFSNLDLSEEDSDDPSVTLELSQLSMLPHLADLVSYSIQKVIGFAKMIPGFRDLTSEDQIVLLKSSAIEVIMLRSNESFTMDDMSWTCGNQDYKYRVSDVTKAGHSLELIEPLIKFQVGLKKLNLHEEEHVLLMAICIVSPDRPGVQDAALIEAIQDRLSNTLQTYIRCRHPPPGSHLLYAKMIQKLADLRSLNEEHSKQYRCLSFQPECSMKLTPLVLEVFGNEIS
In short: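 Following 4 h attachment at 37C, VDR-bla cells (2,000 per well) received DMSO-dissolved compounds or controls. After 16 h incubation, LiveBLAzer B/G FRET substrate was added and fluorescence read 2 h later at room temperature.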

[20] = biological target: Vitamin D3 receptor (Homo sapiens) (UniProt P11473); assay: qHTS assay to identify small molecule antagonists of the vitamin D receptor (VDR) signaling pathway (AID 743223; active means well fitted inhibition curve with a large enough effect in the signal ratio in the repeat runs, not every such curve was filed as active; the % refers to the signal ratio)
In short: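 Antagonist mode uses 1alpha,25-dihydroxyvitamin D3 at 3 nM final as stimulus. VDR-bla cells receive compounds in DMSO, incubate 16 h at 37C, then a beta-lactamase FRET substrate for 2 h at room temperature before fluorescence measurement.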

Measured: Potency

O=C1c2ccccc2CCc2ccccc21
inactive: [1] | [2] | [3] | [4] | [5] | [6] | [7] | [8] | [9] | [10] | [11] | [12] | [13] | [14] | [15] | [16] | [17]

CC(C)c1cccc(C(C)C)c1
inactive: [1] | [2] | [3] | [4] | [5] | [6] | [7] | [8] | [9] | [10] | [18] | [11] | [12] | [14] | [15] | [16] | [17] | [19] | [20]

O=C(O)c1ccc(C(=O)O)c(C(=O)O)c1
inactive: [1] | [2] | [3] | [4] | [5] | [6] | [7] | [8] | [9] | [10] | [18] | [11] | [12] | [13] | [17]

CC(C)CCCCCCCOC(=O)CCCCC(=O)OCCCCCCCC(C)C
inactive: [1] | [2] | [3] | [4] | [5] | [7] | [8] | [9] | [10] | [18] | [11] | [12] | [14] | [16] | [17] | [19] | [20]

COc1ccc(OC)cc1
inactive: [1] | [2] | [3] | [4] | [5] | [6] | [7] | [8] | [9] | [10] | [11] | [12] | [13] | [15] | [17] | [19] | [20]

Brc1ccc(Br)c(Br)c1
inactive: [1] | [2] | [3] | [4] | [5] | [6] | [7] | [8] | [9] | [10] | [18] | [12] | [15] | [17] | [19] | [20]

CC(=O)CCC=C(C)C
inactive: [1] | [2] | [3] | [4] | [5] | [6] | [7] | [8] | [9] | [10] | [18] | [11] | [12] | [15] | [17] | [19] | [20]

CC(C)OC(=O)COc1ccc(Cl)cc1Cl
inactive: [1] | [2] | [3] | [4] | [5] | [6] | [7] | [8] | [9] | [10] | [18] | [11] | [12] | [13] | [14] | [15] | [16] | [17]
